One assay relates to HB3. As to the kind of experiment: qHTS profiling for inhibitors of Plasmodium falciparum proliferation (AID 504749). The settings on record: P. falciparum in erythrocytes, SYBR Green DNA, 72 h; series mostly up to 28.7 µM. A digest of the protocol:
(§1)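 Infected RBCs, 0.3% parasitemia/2.5% Hct final; cpd 72 h, 37 C, 5% CO2; lysis buffer with saponin/triton/SYBR Green I, o/n RT dark; FI 485/535; norm. to artemisinin (0.29 uM) and DMSO.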
Background: Quantitative high-throughput screening tests each substance at several concentrations.

In the next assay the test system is ICS. Described as above. Particulars: P. falciparum in erythrocytes, SYBR Green DNA, 72 h; series mostly up to 28.7 µM. A digest of the protocol: as §1
The subject of a further assay is JCK. Described as above. The settings on record: P. falciparum in erythrocytes, SYBR Green DNA, 72 h; series mostly up to 28.7 µM. The essentials: as §1
The next assay deals with N140. Described as above. The settings on record: P. falciparum in erythrocytes, SYBR Green DNA, 72 h; series mostly up to 28.7 µM. A digest of the protocol:
as §1

In a further assay the test system is P93_24. Described as above. The settings on record: P. falciparum in erythrocytes, SYBR Green DNA, 72 h; series mostly up to 28.7 µM. A digest of the protocol: as §1
Another assay concerns P94_40. Described as above. Particulars: P. falciparum in erythrocytes, SYBR Green DNA, 72 h; series mostly up to 28.7 µM. A digest of the protocol:
as §1

The next assay has as its system PAD. Described as above. Particulars: P. falciparum in erythrocytes, SYBR Green DNA, 72 h; series mostly up to 28.7 µM. A digest of the protocol: as §1
In another assay the test system is PC15. The description is as above. Particulars: P. falciparum in erythrocytes, SYBR Green DNA, 72 h; series mostly up to 28.7 µM. The essentials:
as §1

For a further assay, the system named is PC26. The description is as above. Particulars: P. falciparum in erythrocytes, SYBR Green DNA, 72 h; series mostly up to 28.7 µM. A digest of the protocol: as §1
A further assay concerns PC49. The description is as above. The settings on record: P. falciparum in erythrocytes, SYBR Green DNA, 72 h; series mostly up to 28.7 µM. A digest of the protocol:
as §1

A further assay concerns SC27B. Described as above. Particulars: P. falciparum in erythrocytes, SYBR Green DNA, 72 h; series mostly up to 28.7 µM. A digest of the protocol: as §1
Another assay concerns TAB109. The description is as above. Particulars: P. falciparum in erythrocytes, SYBR Green DNA, 72 h; series mostly up to 28.7 µM. A digest of the protocol:
as §1

A further assay relates to TAB113. The assay is described as above. The settings on record: P. falciparum in erythrocytes, SYBR Green DNA, 72 h; series mostly up to 28.7 µM. A digest of the protocol:
as §1

The subject of a further assay is TAB165. Described as above. Particulars: P. falciparum in erythrocytes, SYBR Green DNA, 72 h; series mostly up to 28.7 µM. A digest of the protocol: as §1
The subject of a further assay is W2. Described as above. The settings on record: P. falciparum in erythrocytes, SYBR Green DNA, 72 h; series mostly up to 28.7 µM. The essentials:
as §1

Another assay deals with HEK293. The assay is described as follows: Cytotoxic Profiling of Annotated Libraries Using Quantitative High-Throughput Screening (AID 1296008). As to max response: % is scaled to controls: 0 for no effect and ±100 for the full control effect. The settings on record: Five cell lines viability, CellTiter-Glo ATP luminescence, 48-72 h; max response: active compounds read low. The essentials:
(§2)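 Cytotoxicity was measured as CellTiter-Glo ATP luminescence, read after 10 min at room temperature. Compound treatment of the cells lasted 48 or 72 hr at 37 degrees Celsius in a qHTS format.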

The subject of another assay is HaCat. The description is as above. The settings on record: Five cell lines viability, CellTiter-Glo ATP luminescence, 48-72 h; max response: active compounds read low. A digest of the protocol: as §2
(In general: Cellular ATP, detected with luciferase, serves as a proxy for viable cell number.)

A further assay deals with KB-3-1. The description is as above. Particulars: Five cell lines viability, CellTiter-Glo ATP luminescence, 48-72 h; max response: active compounds read low. A digest of the protocol:
as §2

A further assay deals with NIH3T3. The assay is described as above. Particulars: Five cell lines viability, CellTiter-Glo ATP luminescence, 48-72 h; max response: active compounds read low. The essentials:
as §2

The next assay concerns CRL-7250. The assay is described as above. The settings on record: Five cell lines viability, CellTiter-Glo ATP luminescence, 48-72 h; max response: active compounds read low. A digest of the protocol: as §2

Inconclusive results are not listed. Values without a mark were called inactive. Activity calls are given as the source filed them. Calls follow the shape of the dose curve; as a rule, active = well fitted inhibition curve with a large enough effect; inconclusive = small, poorly fitted or top-dose-only effect; inactive = flat fitted curve, though single readings scatter.
Also: nearly all actives have a fitted effect of over 60% in size.
Potency is read from the fitted curve at half-maximal effect.

Regarding `Nc1ccc(S(=O)(=O)Nc2cnc3ccccc3n2)cc1`, the Potency result with HB3, with ICS, in the assay on JCK, with N140, with P93_24 and in the assay with P94_40 was “inactive” in each case. Besides, the Potency entry with PAD, in the assay on PC15, in the assay on PC26, in the assay on PC49, in the assay with SC27B and with TAB109 was “inactive” in each case. For the same molecule, the Potency result in the assay on TAB113, in the assay with TAB165 and with W2 was “inactive” in each case. In addition, the max response in the assay with HEK293 was 1.95%; in the assay on HaCat, -4.06%; in the assay on KB-3-1 it was -10.8%. For the same molecule, the call in the assay on NIH3T3 was inactive.
For the molecule `FC(F)(F)C(F)(F)C(F)(F)C(F)(F)C(F)(F)C(F)(F)C(F)(F)C(F)(F)Br`, the Potency result in the assay with HB3, in the assay with ICS, with JCK, in the assay on N140, with P93_24 and in the assay with P94_40 was “inactive” each time. Also, the Potency result in the assay with PAD, in the assay with PC15, with PC26, in the assay with PC49, with SC27B and with TAB109 was “inactive” each time. For the same molecule, the Potency entry in the assay on TAB113, with TAB165 and in the assay with W2 was “inactive” in each case. Further, the results for the max response with HEK293, in the assay with KB-3-1 and in the assay with NIH3T3 were 0.523%, 13.3% and -4.33%, respectively. Besides, the call in the assay with HaCat was inactive.
In the case of `O=C(N/N=C/c1ccc([N+](=O)[O-])o1)c1ccc(O)cc1`, the Potency with HEK293 is 7.5 µM (active). The max response was -33.9% with HaCat and -13.9% with KB-3-1.
As for `CCCN(CCc1cccs1)[C@H]1CCc2c(O)cccc2C1`, the Potency is 10 µM (active) in the assay with HB3; 0.794 µM (active) in the assay with ICS; 3.16 µM (active) with N140; 6.31 µM (active) in the assay on P93_24; 4.47 µM (active) in the assay on P94_40; 3.16 µM (active) in the assay with PAD. For the same molecule, the Potency is 6.31 µM (active) in the assay on PC15; 6.75 µM (active) in the assay on PC26; 11.2 µM (active) with PC49; 4.47 µM (active) in the assay on SC27B; 7.08 µM (active) with TAB109; 4.47 µM (active) in the assay with TAB113. The results for the Potency with TAB165 and with W2 were 4.47 µM (active) and 1.35 µM (active), respectively. For the same molecule, the max response is -5.8% in the assay with CRL-7250 and 5.8% in the assay on KB-3-1. Moreover, the call in the assay with HaCat and in the assay with NIH3T3 was inactive.
For `OC(C#CCN1CCCC1)(c1ccccc1)c1ccccc1`, the Potency result with HB3, in the assay with JCK and with PC15 was “inactive” throughout. Further, the results for the Potency in the assay with N140, with TAB165 and in the assay on W2 were 11.2 µM (active), 11.2 µM (active) and 2.13 µM (active), respectively. Also, the outcome in the assay with CRL-7250 and in the assay on HaCat was inactive. The max response in the assay on KB-3-1 is 0.398%; in the assay on NIH3T3, -3.64%.
Take `O=C1c2cccc3c2[C@H](CCC3)CN1[C@@H]1CN2CCC1CC2`: in the assay with HEK293, the Potency was 21.1 µM (active). Besides, the max response in the assay on HaCat was -46%.
Turning to `O=C(CCN1CCN2CCCC2C1)N1c2ccccc2Sc2ccc(Cl)cc21` (stereo not given), the Potency entry in the assay on HB3, with JCK and in the assay with TAB113 was “inactive” in each case. Moreover, the Potency with ICS was 5.01 µM (active); with W2, 3.01 µM (active). In addition, the figures for the max response in the assay on CRL-7250, with KB-3-1 and in the assay on NIH3T3 were -7.08%, 7.31% and 3.25%, respectively. Further, the molecule was classed as inactive with HaCat.
Regarding `N/C(=N\N=C\c1ccc(Cl)cc1)N/N=C/c1ccc(Cl)cc1`, the Potency in the assay with ICS is 2.24 µM (active); in the assay on SC27B it was 12.6 µM (active); with TAB109, 6.31 µM (active); in the assay on TAB165 it was 3.98 µM (active). In addition, the Potency result with PC26 and with PC49 was “inactive” throughout. Further, the molecule was called inactive with CRL-7250 and with HaCat. In addition, the max response in the assay with KB-3-1 was 13.1%; with NIH3T3, -19%.

These data come from PubChem BioAssay (NCATS).
